# Laboratory results published in the OligoGym collection.
# Biological target: KIAA0101
# Assay: pooled miR-30 sensor sort-seq; sequence = guide strand
# Settings: shRNA
# Note: reference of the scale not given here.
row,Sequence,sensor-assay potency score (higher = more potent)
1,TTCAGGAATCTGATTCTCTTTT,-0.732
2,TTTGCTTTTCCTAAGCCACTGC,0.846
3,TTACATTCTAGAATACCAGGGT,1.19
4,TTCCTTTTTGCCACTTGGGAGT,-1.06
5,TTTTTCAGAATCTTTAGGGGAC,0.436
6,ATTTGTGTGATCAGGTTGCAAA,-1.36
7,TTCTTTTTCATCATTTGTGTGA,-0.441
8,TTCCTAAGCCACTGCTTCCTGC,-1.25
9,TTATTTTCAGCTTTCCTCGATG,-0.0942
10,TTCATCATTTGTGTGATCAGGT,1.01

# Biological target: KIAA0319
# Assay: as above
# Settings: shRNA
row,Sequence,sensor-assay potency score (higher = more potent)
1,TTCACTAGAAACAGTGACTTTG,-0.766
2,TTATAATTAGGTTATCTCCAGC,-0.767
3,TAAAACACAATCACGGTGCTGA,1.15
4,TTCAGCAGCTTTGAGAACCTTG,-0.33
5,TTATGGTGTGATTTGGTCCTGC,0.156
6,TACATAAAACACAATCACGGTG,-0.47
7,TTTCACTAGAAACAGTGACTTT,-0.974
8,TTTATTTCTATTAACAAGCATC,-1.13
9,TAAGAGTTTGCTTGTGTCCTTG,0.184
10,TTCACCTTGGTAGTCTGTGGGG,-0.629
11,TTCTCTTCTATGAAGGGCCCGT,-0.659
12,AAATGTATAATCTCCTTCCTGC,0.3

# Biological target: KIAA0368
# Assay: as above
# Settings: shRNA
row,Sequence,sensor-assay potency score (higher = more potent)
1,TTAACTTGACTCTTGTACTGAC,0.576
2,TTTAACTTGACTCTTGTACTGA,0.641
3,TTCTGTAGCACTCTGAATGAGT,-0.327
4,TTTGATGCAACATCTTGGCTAA,0.354
5,TTTTGTAGTCTTTATAAGCTGT,-0.31
6,TTGAATTTGTATTTGTACCAAA,-0.672
7,TTTATTTAAAATCACATCCAAC,-1.25
8,TTCTGAATCACACTGTTCCGAT,-0.203
9,TTGAATAGCAAGTCGAGTCTCA,0.314
10,TTTTCTTGCTCTGTCGCCCGGA,0.627
11,TATTCTGTAATTGTTCATCTGT,0.659
12,TTGTATTTGACATTCTCTTTGC,-0.267

# Biological target: KIAA0564
# Assay: as above
# Settings: shRNA
row,Sequence,sensor-assay potency score (higher = more potent)
1,TTTGCCAGAACAATCATCCTAA,0.448
2,TAACAACTTAAGTTGGTCCTTG,0.426
3,TTGAATATAACAACTTAAGTTG,-0.73
4,TTTTTTTCTAATGCTGACCTAG,-0.423
5,TAGTCTTTGCTTATTGTCCTTG,-0.514
